# Shown are actives, neighbours in structure and some others; about 3.4% of the full set was active somewhere.
# Mcl1 Bid PPI: Mcl-1/Bid binding inhibitors, primary screen, biochemical, TR-FRET, 1536-well | Induced myeloid leukemia cell differentiation protein Mcl-1 (Homo sapiens), Q07820 | TR-FRET Mcl-1/Bid-Dy647 peptide binding | inhibition, % at 21.7 µM | 220,000 tested, 0.97% active | AID 1021, 2008;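 active = compounds that cut the binding signal by more than half at the single screening dose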;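 also: His-tagged Mcl-1 with europium anti-His antibody binding Bid BH3 peptide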
# Mcl1 Noxa PPI: Mcl-1/Noxa binding inhibitors, primary screen, biochemical, TR-FRET, 1536-well. Induced myeloid leukemia cell differentiation protein Mcl-1 (Homo sapiens), Q07820. TR-FRET Mcl-1/Noxa peptide binding, 2 h. inhibition, % at 21.7 µM. 220,000 tested, 1.5% active. AID 1022, 2008;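 active = compounds that cut the protein-peptide binding signal by more than 50% relative to plate controls in a single-dose test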;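 also: His-tagged Mcl-1 with rhodamine Noxa BH3 peptide and terbium anti-His antibody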
# Bim-Mcl-1: inhibitors of Bim peptide binding to Mcl-1, primary screen, biochemical, bead-based flow cytometry, multiplex | inhibition, % at 10 µM | 190,000 tested, 0.1% active | Induced myeloid leukemia cell differentiation protein Mcl-1 (Homo sapiens), Q07820 | AID 1009, 2008 | Bim peptide-Mcl-1 binding; in the data active = inhibition above about 40%
# p47phox inh: p47phox/p22phox peptide binding inhibitors, primary screen, biochemical, uHTS, NADPH oxidase regulatory subunit; fluorescence polarization, 2 h; Neutrophil cytosol factor 1 (Homo sapiens), P14598; inhibition, % at 24.7 µM; 220,000 tested, 0.53% active;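 active = inhibition above about 30%, limit read from the data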
# 14-3-3 Bad inh: inhibitors of 14-3-3 zeta/Bad binding, primary screen, biochemical, TR-FRET, bovine 14-3-3 zeta. inhibition, % at 21.7 µM. 220,000 tested, 0.71% active. AID 781, 2007. TR-FRET 14-3-3zeta/Dy647-pBad peptide displacement, 1 h;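 active = inhibition above about 70%, limit read from the data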
# Target sequence (P63103 whole entry, looked up): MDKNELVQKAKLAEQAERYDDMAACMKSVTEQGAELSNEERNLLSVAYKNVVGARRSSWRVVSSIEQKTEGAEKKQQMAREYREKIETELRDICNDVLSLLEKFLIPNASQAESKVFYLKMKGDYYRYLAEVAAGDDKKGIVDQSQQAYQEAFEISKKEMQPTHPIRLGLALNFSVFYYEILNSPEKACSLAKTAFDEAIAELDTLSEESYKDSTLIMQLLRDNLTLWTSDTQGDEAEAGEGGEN
# m-calpain inh: inhibitors of pig calpain II, primary screen, biochemical, fluorogenic peptide substrate, 1536-well | purified calpain II, 30 min | inhibition, % at 16 µM | 220,000 tested, 0.37% active | AID 1236, 2008;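 active = inhibition above about 50%, limit read from the data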
# Hits are given with their value; 0 = inactive; - = no result shown; [ ] = another dose, or the depositor's remark.
SMILES,Mcl1 Bid PPI,Mcl1 Noxa PPI,Bim-Mcl-1,p47phox inh,14-3-3 Bad inh,m-calpain inh
O=C(NC(Cc1ccccc1)C(=O)O)c1ccccc1 (stereo unspecified),0,0,0,0,0,0
COc1ccc2c(-c3cc4ccc(OCc5ccc(F)cc5)cc4oc3=O)cc(=O)oc2c1,56,0,0,37,92[fluorescence artefact?],0
CCc1cc2c(=O)nc3n(c2s1)Cc1ccccc1/C3=C(/O)c1ccc(F)cc1,0,0,0,0,0,0
CC1=NNC(=O)C1CC(=O)N/N=C(\C)c1ccco1 (stereo unspecified),0,112,0,0,0,0
O=C1Nc2ccccc2/C1=C/c1cccnc1,0,0,0,0,0,0
Cc1ccc(-c2cc(C(=O)Nc3ccccn3)c3ccccc3n2)o1,0,82,0,0,0,0
O=C(Nc1ccc(Cl)c(Cl)c1)OCCNC(=O)c1cccc(Cl)c1,0,0,0,0,0,65
O=c1oc2ccc(Cl)cc2cc1-c1nnc(Nc2cccc(C(F)(F)F)c2)s1,0,0,0,0,0,0
CC(=O)OCCNc1cc(N2CCN(C)CC2)c2noc3c2c1C(=O)c1ccccc1-3,0,0,0,62,0,0
Cc1ccc(S(=O)(=O)n2nc(C)cc2C)cc1,0,0,0,43.3,0,0
CC(C)CC(c1nnnn1C1CCCC1)N1CCC(C(N)=O)CC1 (stereo unspecified),0,0,0,0,0,51
Cc1ccc(-c2nnnn2C2C/C(=N\NC(N)=S)C3OCC2O3)cc1 (stereo unspecified),0,0,0,0,0,0
O=S(=O)(Cc1cc(Cl)nc(-c2ccncc2)n1)c1ccccc1,0,81,0,0,0,0
Cc1ccc(C)c(N2CCN(C(=O)C3CCCCN3S(=O)(=O)c3ccc(F)cc3)CC2)c1 (stereo unspecified),0,0,0,0,-,57.5
C=CCn1c(=NC(=O)c2ccco2)sc2cc(C(=O)OC)ccc21,0,0,0,0,0,0
Cc1ccc(-c2cc(-c3ccc(C)o3)nc(N)c2C#N)cc1,0,0,0,0,0,0
Clc1ccc(SCCCCN2CCNCC2)cc1,0,0,0,0,0,0
CNC(=O)CSc1nc2[nH]ncc2c(=O)[nH]1,0,0,0,0,0,0
Fc1cccc2sc(Nc3nc4cc5c(cc4s3)OCO5)nc12,0,0,0,0,0,0
CN(CCOc1ccccc1)CC(=O)Nc1cccc(Br)c1,0,0,0,0,74,0
COc1cc(/C=C2\SC(=O)N(CCNC(=O)c3sc4cc(F)ccc4c3Cl)C2=O)cc(OC)c1OC,0,0,0,-,0,0
COc1ccc(N(C(=O)CS(=O)CC(=O)Nc2ccc(F)cc2)C(C(=O)NC2CCCCC2)c2cccs2)cc1 (stereo unspecified),61.5,0,0,0,0,0
OCCCN=c1cc(-c2ccccc2)oc2ccc(Cl)cc12,0,0,0,0,193[fluorescence artefact?],0
C=CCn1c(O)c(C2=c3ccccc3=NC2=O)s/c1=N/c1nccs1,55.7,0,0,0,0,0
CCOC(=O)c1c(NC(=O)Cn2nc(C(=O)O)c3ccccc3c2=O)sc(CC)c1C,0,0,0,0,0,0
SMILES,Mcl1 Bid PPI,Mcl1 Noxa PPI,Bim-Mcl-1,p47phox inh,14-3-3 Bad inh,m-calpain inh
CN(C)c1ccc(C(CNC(=O)c2ccccc2)c2c[nH]c3ccccc23)cc1 (stereo unspecified),0,68,0,0,0,0
O=C(Nc1ccccc1C(=O)O)/C(=C/c1ccc([N+](=O)[O-])cc1)NC(=O)c1ccc(Br)o1,0,0,0,0,0,0
O=C(CN1CCCCC1)Nc1c2c(nc3ccccc13)N(c1ccccc1)CC2,0,0,0,0,71.2,0
NC(=O)C1CCN(C(=O)CSc2ccsc2[N+](=O)[O-])CC1,0,0,0,0,0,0
O=C(Nc1nc2ccccc2s1)c1cc2c(s1)-c1ccccc1OC2,57,0,0,0,0,0
O=C(CSc1ccsc1[N+](=O)[O-])N1CCN(c2ccccc2)CC1,0,64.7,0,0,0,0
